{
  "source": "PubChem BioAssay (NCI)",
  "note": "About 83,000 compounds went through this panel and 20% of them were active in at least one assay; those are over-represented in the sample as a whole.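 How to read the values: 0–100, growth inhibition (40 = 60% inhibited); 0, no net growth; -100 to 0, cell death (-40 = 40% of starting cells died; -100 = all dead).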 Values without a mark were called inactive. Calls of active or inactive are those of the source. Rule for the calls: active = growth percent below 10; inactive = the rest.",
  "data": [
    {"system": "MDA-MB-435 melanoma", "test": "NCI-60 one-dose screen, 48 h (100 = growth as untreated, 0 = no growth, -100 = all killed)", "conditions": "10 µM unless noted", "values": [
      {"compound": "COc1ccc(C(c2cc(OC)c(OC)c(OC)c2)N2CCN(Cc3ccccc3)CC2)cc1", "note": "(stereo not given)", "growth": "-32.2% (active)"},
      {"compound": "COc1ccc2nc(SCC(=O)Nc3ccccc3C)[nH]c2c1", "growth": "97%"},
      {"compound": "N/C(=N\\c1nc2ccccc2s1)NC(=NC1CCCCC1)NC1CCCCC1", "growth": "-33.7% (active)"},
      {"compound": "CSCCC(NC(=O)c1ccccc1)C(=O)N/N=C1\\S/C(=C/c2ccc(Cl)cc2)C(=O)N1C", "note": "(stereo not given)", "growth": "86.2%"},
      {"compound": "S=c1[nH]c2cc(Cl)ccc2o1", "growth": "96.5%"},
      {"compound": "COc1ccc(-c2cc(C(=O)N3N=C(c4ccc(N)cc4)CC3c3ccccc3)c3ccccc3n2)cc1", "note": "(stereo not given)", "growth": "-20% (active)"},
      {"compound": "Cn1c(=O)c2c(nc(NC3=NS(=O)(=O)c4ccccc43)n2Cc2ccccc2)n(C)c1=O", "growth": "101%"},
      {"compound": "O=C(Nc1cccnc1Nc1ccc(Cl)cc1)c1cn(Cc2ccc(F)cc2)nn1", "growth": "97.2%"},
      {"compound": "Cc1c2cc[nH]c(=O)c2c(C)c2c1[nH]c1ccc(OC(=O)c3ccccc3)cc12", "growth": "28%"},
      {"compound": "N=C(N)c1ccc(-c2ccc(-c3ccc(Cl)cc3Cl)s2)cc1F", "growth": "-79.9% (active)"},
      {"compound": "COc1ccc2cc(Cn3cc[n+](Cc4ccc5ccccc5c4)c3)ccc2c1", "growth": "7% (active)"},
      {"compound": "COC(=O)c1c2c(n3ccc(C)cc13)C(=O)c1ccccc1C2=O", "growth": "93.4%"},
      {"compound": "CNC(=O)c1cc(Oc2ccc3nc(NC(=O)Nc4ccc(Cl)c(Cl)c4)sc3c2)ccn1", "growth": "22.6%"},
      {"compound": "Cc1c(Cl)cccc1C(=O)Nc1nc2c(s1)CN(C(=O)Nc1cccc(C(F)(F)F)c1)CC2", "growth": "-22% (active)"},
      {"compound": "Cc1c2cnccc2c(C)c2c1c1cc(C3OCCCO3)ccc1n2C", "growth": "-28.1% (active)"},
      {"compound": "CC(C)c1ccc(-n2c(=S)[nH]c3sc4c(c3c2=O)CCC(=O)C4)cc1", "growth": "91.8%"},
      {"compound": "O=C(Nc1cccc(NC(=O)C2CCCCC2)c1)c1ccccn1", "growth": "102%"},
      {"compound": "O=C1NC(=O)c2c1c1c3ccccc3[nH]c1c1oc3ccc(F)cc3c21", "growth": "76%"},
      {"compound": "CCOC(=O)c1ccc2c(c1)c1c(C)c3ccncc3c(C)c1n2C", "growth": "3.03% (active)"},
      {"compound": "COc1ccc(-c2oc(=O)ccc2-c2cc(OC)c(OC)c(OC)c2)cc1O", "growth": "-64.9% (active)"},
      {"compound": "COc1cc(Nc2c3ccc(Cl)cc3nc3ccc(OC)cc23)c2ncccc2c1", "growth": "65.6%"},
      {"compound": "O=C(CCCCCCN1CC(=O)N2[C@@H](C3CCCCC3)c3[nH]c4ccccc4c3C[C@H]2C1=O)NO", "growth": "60.6%"},
      {"compound": "C=CCN=C(N)SCCCCCCSC(N)=NCC=C", "growth": "99.3%"},
      {"compound": "O=C(/C=C\\c1ccco1)/C=C/c1ccco1", "growth": "98.3%"},
      {"compound": "C#Cc1cccc(Nc2nc3ccc([N+](=O)[O-])cc3nc2Nc2cccc(C#C)c2)c1", "growth": "-78% (active)"},
      {"compound": "COc1cc(/C=C2\\CN(S(=O)(=O)c3ccc(C)cc3)C/C(=C\\c3cc(CN4CCCCC4)c(O)c(OC)c3)C2=O)cc(CN2CCCCC2)c1O", "growth": "-82.6% (active)"},
      {"compound": "O=C1/C(=C/c2ccc(Br)cc2)COc2ccc(O)c(O)c21", "growth": "-24.4% (active)"},
      {"compound": "O=C1CC2C=CCN2C=C1NC(=O)C1CCCCC1", "note": "(stereo not given)", "growth": "102%"},
      {"compound": "CCN(CC)CCOc1nc2c3ccc(Cl)cc3nn2c2ccccc12", "growth": "36.3%"},
      {"compound": "COc1ccc2c(O)c(/C=C3\\N=Nc4ccccc43)oc2c1C[C@H]1CCNC[C@H]1F", "growth": "35.4%"},
      {"compound": "CCCCCCC(=O)Nc1ncc(Cc2ccc(C)cc2)s1", "growth": "-25.9% (active)"},
      {"compound": "COc1ccc(C2C3=C(COC3=O)N(CCO)c3cc4c(cc32)OCCO4)cc1OC", "note": "(stereo not given)", "growth": "-44.1% (active)"},
      {"compound": "Nc1c(C(=O)Nc2ccccn2)sc2nc3c(cc12)C(O)CCC3", "note": "(stereo not given)", "growth": "-44.6% (active)"},
      {"compound": "Cc1nc2sc(C(=O)Nc3ccc(Cl)cc3)c(N)c2cc1C(O)c1ccccc1", "note": "(stereo not given)", "growth": "-12.6% (active)"},
      {"compound": "COc1ncc2cc1NS(=O)(=O)c1cccc(c1)C(=O)NCC1=CC=C(S1)c1ncnc3c1SC2=C3C", "growth": "-28.6% (active)"},
      {"compound": "CC(/C=C1\\SC(=S)N(CC(=O)NC(Cc2c[nH]c3ccccc23)C(=O)O)C1=O)=C\\c1ccccc1", "note": "(stereo not given)", "growth": "104%"},
      {"compound": "C=C(C)[C@@H]1CC[C@]2(CO)CC[C@]3(C)[C@H](CC[C@@H]4[C@@]5(C)CCC(NCCc6ccc(O)cc6)C(C)(C)[C@@H]5CC[C@]43C)[C@@H]12", "note": "(stereo not given in full)", "growth": "-92.4% (active)"},
      {"compound": "Cn1cc(-c2nn3cc(-c4ccccc4)nc3s2)c2ccccc21", "growth": "-1.83% (active)"},
      {"compound": "C#CCOc1cccc(-c2ncc3cc(NC(=O)CCl)ccc3n2)c1", "growth": "2.74% (active)"},
      {"compound": "C#CC#CC#CC#CC#CC#CC#CC#CC[C@H]1OC[C@@H](COC(=O)O[C@@H](C(=O)O[C@H]2C[C@@]3(O)[C@@H](OC(=O)c4ccccc4)[C@@H]4[C@]5(OC(C)=O)CO[C@@H]5C[C@H](O)[C@@]4(C)C(=O)[C@H](OC(C)=O)C(=C2C)C3(C)C)[C@@H](NC(=O)c2ccccc2)c2ccccc2)O1", "growth": "-47.8% (active)"}
    ]},
    {"system": "SW-620 colon", "test": "NCI-60 one-dose screen, 48 h (100 = growth as untreated, 0 = no growth, -100 = all killed)", "conditions": "10 µM unless noted", "values": [
      {"compound": "COc1ccc(C(c2cc(OC)c(OC)c(OC)c2)N2CCN(Cc3ccccc3)CC2)cc1", "note": "(stereo not given)", "growth": "43.6%"},
      {"compound": "COc1ccc2nc(SCC(=O)Nc3ccccc3C)[nH]c2c1", "growth": "99.4%"},
      {"compound": "N/C(=N\\c1nc2ccccc2s1)NC(=NC1CCCCC1)NC1CCCCC1", "growth": "0.593% (active)"},
      {"compound": "CSCCC(NC(=O)c1ccccc1)C(=O)N/N=C1\\S/C(=C/c2ccc(Cl)cc2)C(=O)N1C", "note": "(stereo not given)", "growth": "93.5%"},
      {"compound": "S=c1[nH]c2cc(Cl)ccc2o1", "growth": "94.2%"},
      {"compound": "COc1ccc(-c2cc(C(=O)N3N=C(c4ccc(N)cc4)CC3c3ccccc3)c3ccccc3n2)cc1", "note": "(stereo not given)", "growth": "23.4%"},
      {"compound": "Cn1c(=O)c2c(nc(NC3=NS(=O)(=O)c4ccccc43)n2Cc2ccccc2)n(C)c1=O", "growth": "102%"},
      {"compound": "O=C(Nc1cccnc1Nc1ccc(Cl)cc1)c1cn(Cc2ccc(F)cc2)nn1", "growth": "114%"},
      {"compound": "Cc1c2cc[nH]c(=O)c2c(C)c2c1[nH]c1ccc(OC(=O)c3ccccc3)cc12", "growth": "28%"},
      {"compound": "N=C(N)c1ccc(-c2ccc(-c3ccc(Cl)cc3Cl)s2)cc1F", "growth": "-64% (active)"},
      {"compound": "COc1ccc2cc(Cn3cc[n+](Cc4ccc5ccccc5c4)c3)ccc2c1", "growth": "44.4%"},
      {"compound": "COC(=O)c1c2c(n3ccc(C)cc13)C(=O)c1ccccc1C2=O", "growth": "54.3%"},
      {"compound": "CNC(=O)c1cc(Oc2ccc3nc(NC(=O)Nc4ccc(Cl)c(Cl)c4)sc3c2)ccn1", "growth": "50.4%"},
      {"compound": "Cc1c(Cl)cccc1C(=O)Nc1nc2c(s1)CN(C(=O)Nc1cccc(C(F)(F)F)c1)CC2", "growth": "33.4%"},
      {"compound": "Cc1c2cnccc2c(C)c2c1c1cc(C3OCCCO3)ccc1n2C", "growth": "4.71% (active)"},
      {"compound": "CC(C)c1ccc(-n2c(=S)[nH]c3sc4c(c3c2=O)CCC(=O)C4)cc1", "growth": "48.5%"},
      {"compound": "O=C(Nc1cccc(NC(=O)C2CCCCC2)c1)c1ccccn1", "growth": "115%"},
      {"compound": "O=C1NC(=O)c2c1c1c3ccccc3[nH]c1c1oc3ccc(F)cc3c21", "growth": "64.6%"},
      {"compound": "CCOC(=O)c1ccc2c(c1)c1c(C)c3ccncc3c(C)c1n2C", "growth": "0.329% (active)"},
      {"compound": "COc1ccc(-c2oc(=O)ccc2-c2cc(OC)c(OC)c(OC)c2)cc1O", "growth": "14.8%"},
      {"compound": "COc1cc(Nc2c3ccc(Cl)cc3nc3ccc(OC)cc23)c2ncccc2c1", "growth": "45.7%"},
      {"compound": "O=C(CCCCCCN1CC(=O)N2[C@@H](C3CCCCC3)c3[nH]c4ccccc4c3C[C@H]2C1=O)NO", "growth": "47%"},
      {"compound": "C=CCN=C(N)SCCCCCCSC(N)=NCC=C", "growth": "94.7%"},
      {"compound": "O=C(/C=C\\c1ccco1)/C=C/c1ccco1", "growth": "103%"},
      {"compound": "C#Cc1cccc(Nc2nc3ccc([N+](=O)[O-])cc3nc2Nc2cccc(C#C)c2)c1", "growth": "-64.2% (active)"},
      {"compound": "COc1cc(/C=C2\\CN(S(=O)(=O)c3ccc(C)cc3)C/C(=C\\c3cc(CN4CCCCC4)c(O)c(OC)c3)C2=O)cc(CN2CCCCC2)c1O", "growth": "-77.5% (active)"},
      {"compound": "O=C1/C(=C/c2ccc(Br)cc2)COc2ccc(O)c(O)c21", "growth": "-35.9% (active)"},
      {"compound": "O=C1CC2C=CCN2C=C1NC(=O)C1CCCCC1", "note": "(stereo not given)", "growth": "107%"},
      {"compound": "CCN(CC)CCOc1nc2c3ccc(Cl)cc3nn2c2ccccc12", "growth": "19.7%"},
      {"compound": "COc1ccc2c(O)c(/C=C3\\N=Nc4ccccc43)oc2c1C[C@H]1CCNC[C@H]1F", "growth": "15.6%"},
      {"compound": "CCCCCCC(=O)Nc1ncc(Cc2ccc(C)cc2)s1", "growth": "22.4%"},
      {"compound": "COc1ccc(C2C3=C(COC3=O)N(CCO)c3cc4c(cc32)OCCO4)cc1OC", "note": "(stereo not given)", "growth": "13.2%"},
      {"compound": "Nc1c(C(=O)Nc2ccccn2)sc2nc3c(cc12)C(O)CCC3", "note": "(stereo not given)", "growth": "21.8%"},
      {"compound": "Cc1nc2sc(C(=O)Nc3ccc(Cl)cc3)c(N)c2cc1C(O)c1ccccc1", "note": "(stereo not given)", "growth": "25.1%"},
      {"compound": "COc1ncc2cc1NS(=O)(=O)c1cccc(c1)C(=O)NCC1=CC=C(S1)c1ncnc3c1SC2=C3C", "growth": "3.04% (active)"},
      {"compound": "CC(/C=C1\\SC(=S)N(CC(=O)NC(Cc2c[nH]c3ccccc23)C(=O)O)C1=O)=C\\c1ccccc1", "note": "(stereo not given)", "growth": "104%"},
      {"compound": "C=C(C)[C@@H]1CC[C@]2(CO)CC[C@]3(C)[C@H](CC[C@@H]4[C@@]5(C)CCC(NCCc6ccc(O)cc6)C(C)(C)[C@@H]5CC[C@]43C)[C@@H]12", "note": "(stereo not given in full)", "growth": "-80% (active)"},
      {"compound": "Cn1cc(-c2nn3cc(-c4ccccc4)nc3s2)c2ccccc21", "growth": "43.7%"},
      {"compound": "C#CCOc1cccc(-c2ncc3cc(NC(=O)CCl)ccc3n2)c1", "growth": "-58.3% (active)"},
      {"compound": "C#CC#CC#CC#CC#CC#CC#CC#CC[C@H]1OC[C@@H](COC(=O)O[C@@H](C(=O)O[C@H]2C[C@@]3(O)[C@@H](OC(=O)c4ccccc4)[C@@H]4[C@]5(OC(C)=O)CO[C@@H]5C[C@H](O)[C@@]4(C)C(=O)[C@H](OC(C)=O)C(=C2C)C3(C)C)[C@@H](NC(=O)c2ccccc2)c2ccccc2)O1", "growth": "42.4%"}
    ]}
  ]
}
